Screening data deposited in PubChem by National Center for Advancing Translational Sciences (NCATS).
A selection: hits, their analogues and other compounds. The true share with any hit is near 11%.
HP1b chromo inh = blocks HP1-beta chromodomain binding to methylated histone tails; Potency, µM (titrated, usually from 114 µM), for the others: at the top dose activity change, negative = inhibition, most hits filed as inhibitors; 390,000 compounds, 0.56% hits; AID 540317; AlphaScreen HP1-beta / biotin-H3K9me3 peptide binding; note: nearly all actives have a fitted effect of over 70% in size
Target sequence (P83916 whole entry, looked up): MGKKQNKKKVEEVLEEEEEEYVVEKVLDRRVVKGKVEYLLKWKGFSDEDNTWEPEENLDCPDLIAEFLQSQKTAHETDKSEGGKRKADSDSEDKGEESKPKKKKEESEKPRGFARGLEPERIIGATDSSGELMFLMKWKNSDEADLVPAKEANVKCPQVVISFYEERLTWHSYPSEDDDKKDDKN
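HP1-beta protein (50 nM final) preincubated 30 min at room temperature with biotinylated H3(1-18)K9me3 peptide (50 nM) in PBS pH 7.4, 0.01% Tween-20, then compound added for 30 min. AlphaScreen streptavidin donor/nickel chelate acceptor beads (10 ug/mL final), 30 min dark, luminescence read.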
JMJD2A Tudor = blocks the human JMJD2A Tudor domain. Potency, µM (titrated, usually from 114 µM), inactives show at the top dose activity change, negative = inhibition, most hits filed as inhibitors. 390,000 compounds, 4.4% hits. AlphaScreen JMJD2A-Tudor / H3K4me3 peptide binding. O75164; note: % is set by controls: 0 for no effect and ±100 for the full control effect; nearly all actives have a fitted effect of over 50% in size
BAZ2B inh = inhibitors of human BAZ2B bromodomain; AlphaScreen BAZ2B-H3K14Ac peptide displacement; Potency, µM (top dose mostly 114 µM), for inactives: at the highest dose activity change, negative = inhibition, most hits filed as inhibitors; 360,000 compounds, 4.4% hits; AID 504333; note: % is set by controls: 0 for no effect and ±100 for the full control effect; nearly all actives have a fitted effect of over 60% in size
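AlphaScreen displacement of biotin-H3(5-23)K14Ac peptide (50 nM final) from BAZ2B (50 nM final) in PBS pH 7.4, 0.01% Tween-20; complex preformed 30 min RT, then compounds (top 110 uM) 30 min RT, beads 20 min dark.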
G9a inh = blocks human histone lysine methyltransferase G9a; Potency, µM (titrated, usually from 102 µM), for inactives: at the highest dose activity, negative = inhibition, actives largely listed as inhibitors; AID 504332; Q96KQ7; G9a H3K9 monomethylation, AlphaScreen, 2 h; 350,000 compounds, 8.8% hits; note: % is set by controls: 0 for no effect and ±100 for the full control effect; nearly all actives have a fitted effect of over 75% in size
Target sequence (Q96KQ7 913-1193 limits assumed): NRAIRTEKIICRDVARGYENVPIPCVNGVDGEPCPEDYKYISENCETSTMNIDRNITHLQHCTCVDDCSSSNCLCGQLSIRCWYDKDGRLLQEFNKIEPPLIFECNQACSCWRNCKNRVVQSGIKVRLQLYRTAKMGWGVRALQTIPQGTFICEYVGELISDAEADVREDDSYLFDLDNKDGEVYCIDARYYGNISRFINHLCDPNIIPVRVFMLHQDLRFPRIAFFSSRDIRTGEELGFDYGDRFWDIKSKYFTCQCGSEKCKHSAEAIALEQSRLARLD
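Using a bead-based AlphaScreen, monomethylated H3K9 product from 2 h room-temperature reactions (G9a 20 nM, peptide 500 nM, SAM 20 uM) was detected with 0.5 ug/mL rabbit anti-H3K9me1 antibody.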
L3MBTL1 block = inhibitors of human L3MBTL1; Q9Y468; Potency, µM (series often up to 57.1 µM), without a hit: at the top dose activity, negative = inhibition, usual class: inhibitors; AID 485360; 230,000 compounds, 0.66% hits; AlphaScreen L3MBTL1–H3K9me1 peptide binding; note: % is set by controls: 0 for no effect and ±100 for the full control effect; nearly all actives have a fitted effect of over 60% in size
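First, the protein-peptide complex forms for 30 min at room temperature (L3MBTL1 50 nM, biotinylated H3K9me1 peptide 75 nM). Next, compounds are pin-transferred and incubated 30 min. Finally, AlphaScreen beads are added and read after 30 min.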
The depositor's hits bear a star; ? = inconclusive; nt = not tested or not shown; [ ] = another dose, or the depositor's remark. Calls come from the whole dose curve; as a rule, active = well fitted inhibition curve with a large enough effect; inconclusive = small, poorly fitted or top-dose-only effect; inactive = no such curve, though single readings can be large or run the other way. Potency is the fitted concentration of half-maximal effect.

SMILES	HP1b chromo inh	JMJD2A Tudor	BAZ2B inh	G9a inh	L3MBTL1 block
CC1CCC2(CC1)NC(=O)N(CC(=O)N1CCOCC1)C2=O (stereo not given)	15.6%	-4.1%	nt	nt	-8.0%
O=C1CC(NCC2CCCO2)C(=O)N1c1ccc(Cl)cc1 (stereo not given)	24.5%	-14.5%	-13.8%	44.7µM*	-2.1%
CC(O)CSc1nc2c(c(=O)[nH]c(=O)n2C)n1Cc1ccccc1 (stereo not given)	56.8%	0.7%	5.2%	9.8%	3.6%
CCN(CC)C(=O)CSc1nc(N)c2c3c(sc2n1)CC(C)CC3 (stereo not given)	-1.5%	-27.1%	-35.1%	-50.8%[59 µM]	nt
O=C(Oc1ccc2ccccc2c1Cl)N1CCCCCC1	89.1%	28.9%	61.1%	82.0%[59 µM]	31.6%
COc1ccc(C2/C(=C(/O)c3ccc4c(c3)CC(C)O4)C(=O)C(=O)N2Cc2cccnc2)cc1 (stereo not given)	54.0%	-20.5%	-36.2%	39.8µM*	nt
CSc1ccc(CN2CCC(n3nccc3NC(=O)c3ccccc3C)CC2)cc1	5.5%	-29.7%	-13.5%	-2.1%	nt
O=C(O)CNS(=O)(=O)c1ccc2c3c(cccc13)C(=O)N2	4.3%	28.2µM*	42.5%	nt	-85.2%
Cc1ccc(CNC(=O)CN2C(=O)CCn3nc(-c4ccccc4)cc32)cc1	11.6%	-12.0%	-0.9%[57.1 µM]	-5.9%[59 µM]	nt
Cc1ccc(-n2cnc3c(sc4nc(N5CCOCC5)c5c(c43)CCCC5)c2=O)cc1	50.8%	-14.1%	-12.1%	50.1µM*	3.6%
COc1ccc(C(=O)c2sc(Nc3cc(Cl)ccc3C)nc2N)cc1OC	-20.7%	22.4µM*	?	-48.1%[59 µM]	nt
CCn1c(-c2cccc(S(=O)(=O)N3CCCC3)c2)n[nH]c1=S	18.2%	6.31µM*	-24.1%	8.91µM*	nt
CC(C)Cc1nc2ccc(N)cc2[nH]1	19.2%	22.4µM*	-35.2%	?	-10.5%
C=CCOc1ccc(/C=C\c2nc(O)c([N+](=O)[O-])c(=O)[nH]2)cc1OC	14.0%	-28.5%	-30.6%	79.4µM*	-2.3%
COc1ccc(NC(=S)N(CCc2c(C)[nH]c3ccc(C)cc23)Cc2cccnc2)cc1	-21.8%	50.1µM*	35.5µM*	50.1µM*	-5.7%
CCc1cccc(C)c1NC(=O)CN1CCN(S(=O)(=O)c2ccc(C(C)(C)C)cc2)CC1	14.8%	-24.9%	2.5%	8.1%[59 µM]	-6.6%
O=C1OC(c2ccc(Cl)cc2)=N/C1=C\C=C\c1ccco1	-10.0%	?	nt	14.1µM*	?
CC(Oc1cccc(Cl)c1)C(=O)N(C)CC(=O)Nc1ccc(N2CCOCC2)cc1 (stereo not given)	6.1%	-10.3%	-2.1%	39.8µM*	-2.6%
O=C(CN1CCCCC1)N/N=C/c1ccc(Cl)cc1	43.0%	-7.1%	?	26.7%	-12.0%
Nc1ccc(C(=O)N/N=C\c2cc(N=Nc3cccc4ccccc34)ccc2O)cc1	?	?	44.7µM*	-7.0%[0.501 µM]	-17.0%
CCCCOc1ccc(C(=O)N(Cc2ccc(N(C)C)cc2)Cc2ccco2)cc1	?	20µM*	10µM*	11.2µM*	nt
Cc1cc(/C=N/n2cnnc2)c(C)n1-c1ccc(Cl)cc1	-8.6%	-29.8%	-38.9%	14.1µM*	-13.3%
Cc1cccc(NC(=O)C(c2ccccc2)N2Cc3ccccc3C2=O)c1C (stereo not given)	54.0%	-15.8%	-11.1%	-1.7%[59 µM]	nt
CC1(C)Oc2ccc(C#N)cc2[C@@H](OC2=CC(=O)CC2)[C@@H]1O	nt	nt	nt	23.5%[59 µM]	nt
CN(CC(=O)Nc1ccccc1C(=O)NC1CC1)Cc1cccs1	31.2%	-14.3%	-0.6%	6.9%[59 µM]	4.1%
SMILES	HP1b chromo inh	JMJD2A Tudor	BAZ2B inh	G9a inh	L3MBTL1 block
NC(=S)Nc1cccc2cnccc12	25.4%	-6.8%	-2.0%	-7.3%[59 µM]	9.4%
COc1ccccc1CNC(=O)c1ccc(-c2nc(CS(=O)c3ccc(C)cc3)c(C)o2)cc1 (stereo not given)	23.0%	-20.3%	-19.3%	?	nt
C(=N\Nc1ncnc2nc[nH]c12)/c1cccs1	31.6%	?	50.1µM*	-27.3%	-2.5%
Cc1ccc(CSc2nncn3c2cc2sccc23)cc1	33.0%	3.3%	-3.2%	-0.5%[59 µM]	nt
Brc1ccc(CNc2cc3c(cc2Br)OCCO3)cc1	?	?	31.6µM*	44.7µM*	?
Cn1c(=O)c2c(ncn2CCCC(=N)N2CCOCC2)n(C)c1=O	-7.9%	50.1µM*	-2.3%	5.3%[12.7 µM]	7.7%
CC(C)=C1C(=O)NN(c2ccc(C)c(Cl)c2)C1=O	-5.8%	-28.3%	?	8.91µM*	-20.3%
